These results are taken from PubChem BioAssay AID1745847 (National Center for Advancing Translational Sciences (NCATS), 2022).

Molecules are shown by their SMILES. Screen size: about 2,100 compounds; about 670 (32%) were called active. Roughly 50% stayed inconclusive and do not appear here. The list shows a part of the results. Unmarked numbers belong to inactive results. Calls follow the shape of the dose curve; as a rule, active = well fitted inhibition curve with a large enough effect; inconclusive = small, poorly fitted or top-dose-only effect; inactive = no such curve, though single readings can be large or run the other way.
% is scaled to controls: 0 for no effect and ±100 for the full control effect; potency is read from the fitted curve at half-maximal effect.

This assay can be described thus: CMV-Luciferase Counterscreen for Inhibitors of ATXN expression. Also: nearly all actives have a fitted effect of over 55% in size. The settings on record: HEK-293 CMV-luciferase reporter, luminescence, 24 h; series mostly up to 57.5 µM. For orientation: The purpose of a counterscreen is to sort out artefacts and off-target activity.
Regarding `Cc1ccccc1C(=O)N1CCN(c2ccc(NC(=O)c3ccc4c(c3)OCCO4)cc2)CC1`, the Potency is 2.24 µM (active).

In the case of `Cc1cnc(NC(=O)C2CC(=O)N(c3cccc(Cl)c3)C2)s1` (stereo unspecified), the activity change, negative = inhibition was 51.5% [at 11.4 µM].

`Cc1sc2cc3c(c(C(=O)c4ccccc4)[n+]2c1C)-c1cccc2cccc-3c12`: the Potency is 3.16 µM (active).

Regarding `O=[N+]([O-])c1ccc(NC(c2ccccc2)c2ccc3cccnc3c2O)cc1` (stereo unspecified), the Potency was 2.51 µM (active).

As for `CN(C)S(=O)(=O)c1cccc(N2C(=O)CC3(CCCCC3)CC2=O)c1`, the activity change, negative = inhibition was -19.6% [at 11.4 µM].

Regarding `Cc1ccc(NC(=O)CSc2ccc(Br)cc2)cc1S(=O)(=O)N1CCOCC1`, the Potency was 22.4 µM (active).

For the molecule `Cc1ccc(C)c(N2CCN(C(=O)CCCCCn3c(=S)[nH]c4ccc(N5CCOCC5)cc4c3=O)CC2)c1`, the Potency was 3.16 µM (active).

As for `CCC1(c2ccccc2)ON(c2c(Br)cccc2Br)C1=O` (stereo unspecified), the Potency was 17.8 µM (active).

As for `O=C(N/N=C/c1ccc(O)cc1O)c1ccncc1`, the Potency is 3.98 µM (active).

For `O=c1c(O)c(-c2ccccc2)oc2ccccc12`, the activity change, negative = inhibition was -28.6% [at 11.4 µM].

Regarding `Cc1nc(N=C(N)N)nc2c(C)cccc12`, the Potency result is “inactive”.

As to `O=C(O)CSc1cc(NS(=O)(=O)c2cccc([N+](=O)[O-])c2)c2ccccc2c1O`, the Potency is 3.55 µM (active).

On to `CCc1ccc(-c2cc(C(F)(F)F)n3nc(C(=O)Nc4cnn(Cc5ccc(C)cc5)c4)cc3n2)s1`, for which the Potency result was “inactive”.

For the molecule `Cc1ccc(NC(=O)/C=C/c2ccc(S(=O)(=O)N3CCOCC3)cc2)cc1S(=O)(=O)N(C)C`, the Potency was 2.51 µM (active).

For `O=[N+]([O-])c1ccc(/C=N/N=C/c2ccc([N+](=O)[O-])o2)o1`, the Potency is 14.1 µM (active).

Regarding `O=C1/C(=C/c2ccncc2)CCC/C1=C\c1ccncc1`, the Potency was 8.91 µM (active).

With `O=C(c1ccco1)N1CCN(c2ccnc3cc(Cl)ccc23)CC1`, the Potency is 14.1 µM (active).

Consider `CN(C)CCNc1cccc2sc3ccc(O)cc3c(=O)c12`, for which the Potency is 14.1 µM (active).

As to `CCN(CC)c1ccc(/C=N/NC(=O)CNC(=O)C2COc3ccccc3O2)c(O)c1` (stereo unspecified), the Potency was 0.398 µM (active).

As for `O=C(Cc1ccccc1)N/N=C/c1cc(Br)cc(Br)c1O`, the Potency is 2.51 µM (active).

Consider `Cc1ccc(C)c(NC(=O)c2ccccc2NS(=O)(=O)c2cc([N+](=O)[O-])ccc2C)c1`, for which the Potency is 1 µM (active).

For `Cn1nnnc1Sc1ncnc2scc(-c3cccc(S(C)(=O)=O)c3)c12`, the Potency was 14.1 µM (active).

`Cc1cc(C)c2c(N)c3cccc(C)c3nc2n1`: the Potency is 10 µM (active).

As for `COc1ccc(C(=O)C=CNNC(=O)c2ccc(Cl)cc2)cc1`, the Potency was 11.2 µM (active).

With `CCC(=O)NC(c1ccc(OC)c(OC)c1)c1cc(Cl)c2cccnc2c1O` (stereo unspecified), the Potency was 1.41 µM (active).

For `CN(C)CCNC(=O)c1cccc(-c2cnc3c(NC=O)cc(-c4cccc(C(F)(F)F)c4)cn23)c1`, the Potency is 22.4 µM (active).

`CCCC(=O)Nc1c(C(=O)OCC)[nH]c2ccccc12`: the activity change, negative = inhibition is -4.94% [at 11.4 µM].

In the case of `CCOC(=O)c1cnc2ccc(OC)cc2c1Nc1ccc(N2CCN(C)CC2)cc1`, the Potency entry was “inactive”.

Turning to `CCCCC1C(=O)CC[C@H]2[C@@H]1CC(=O)[C@@H]2C/C=C\CCCC(=O)O` (stereo partly specified), the activity change, negative = inhibition is 4.23% [at 11.4 µM].

Take `N#C/C(=C\C=C\c1ccccc1[N+](=O)[O-])C(=O)NCc1ccccc1`: the Potency was 3.16 µM (active).

As to `CSc1nc(-c2ccc(Cl)cc2)nc(N)c1C#N`, the activity change, negative = inhibition was -7.46% [at 11.4 µM].

With `COc1c(C)cccc1C(=O)Nc1ccc(N2CCN(C(=O)c3ccccc3C)CC2)cc1`, the Potency was 15.8 µM (active).

With `Cc1ccc(C(C)C)c(OCc2ccc(C(=O)N/N=C/c3cccc(O)c3O)cc2)c1`, the Potency was 2.82 µM (active).

`Fc1ccc2[nH]c3c(N4CCc5ccccc5C4)ncnc3c2c1`: the Potency is 2.82 µM (active).

As to `COc1cc(-c2cc3nc(NCc4cccc(Cl)c4)ccn3n2)cc(OC)c1OC`, the Potency is 3.55 µM (active).

For the molecule `CC(NC1=CC(=O)c2cccnc2C1=O)C(O)c1ccccc1` (stereo unspecified), the Potency was 15.8 µM (active).

`CC(=O)c1cccc(-c2cnc3c(NC=O)cc(-c4ccccc4F)cn23)c1`: the activity change, negative = inhibition is -18.2% [at 11.4 µM].

Turning to `O=C(CCCOc1ccc(Cl)cc1Cl)N/N=C/c1ccccc1O`, the Potency was 2.51 µM (active).

`COc1ccc(-c2csc(NC(=O)c3ccc(OCC(=O)N4CCOCC4)c(OC)c3)n2)cc1OC`: the Potency is 14.1 µM (active).

For `CCOc1ccc(NC(=O)Nc2nnc(CC(=O)NCc3ccccc3)s2)cc1`, the Potency entry is “inactive”.

Consider `Cc1nc2ccc(NC(=O)c3cccc(S(=O)(=O)N(C)c4ccccc4)c3)cc2s1`, for which the Potency is 3.55 µM (active).

Consider `CCCCC(=O)NC(c1ccc(OC)c(OC)c1)c1ccc2cccnc2c1O` (stereo unspecified), for which the Potency was 2.82 µM (active).

With `CCOc1ccccc1C(=O)Nc1ccc2nc(N3CCN(c4ncccn4)CC3)cc(C)c2c1`, the Potency is 11.2 µM (active).

Take `COc1cnc(-c2ccccn2)nc1NC(C)C`: the Potency was 8.91 µM (active).

As to `Cc1ccc(/C=C2/SC(=S)N(CCCC(=O)Nc3ccc(O)cc3)C2=O)cc1`, the Potency is 2 µM (active).

`Cc1ccc(/C=C2\SC(=S)N(CCCC(=O)Nc3cc(C)on3)C2=O)cc1`: the Potency was 3.55 µM (active).

For `CCc1c(C)nc2ncnn2c1N1CCC(C(=O)Nc2ccc(C)cc2)CC1`, the Potency is 12.6 µM (active).

Turning to `C/C(=N\N=C(N)N)c1ccc(Cl)cc1Cl`, the Potency result was “inactive”.

In the case of `O=C(/C=C\c1ccccc1)NCC(=O)N/N=C/c1ccc(O)cc1O`, the Potency was 25.1 µM (active).

Turning to `CCN(CC)CCNc1ccnc2cc(Cl)ccc12`, the activity change, negative = inhibition was -15.4% [at 11.4 µM].

On to `CCCCC(=O)NC(c1ccccc1OC)c1ccc2cccnc2c1O` (stereo unspecified), for which the Potency was 2.82 µM (active).

As for `O=c1c2ccccc2sc2nc(CCl)nn12`, the activity change, negative = inhibition is -24% [at 11.4 µM].

For the molecule `CNC(=O)c1sc(N2N=C3/C(=C/c4ccccc4)CCCC3C2c2ccccc2)nc1C` (stereo unspecified), the Potency was 7.94 µM (active).

Take `O=C(N/N=C/c1cc(Br)cc([N+](=O)[O-])c1O)c1ccc(NC(=O)c2ccc(F)cc2)cc1`: the Potency is 3.16 µM (active).

`CN(C)c1ccc2c(c1)OC(N)=C(C#N)C2c1cccc(F)c1` (stereo unspecified): the Potency result was “inactive”.

In the case of `O=C(N/N=C/c1ccc([N+](=O)[O-])o1)c1ccc2c(c1)OCO2`, the Potency is 12.6 µM (active).
